Screening data (PubChem BioAssay)
MEKK2 mut-MEK5: signal of MEK5 binding to mutant human MEKK2 PB1 domain; AID 1530; percent response, % at 10 µM; 290,000 tested, 0.35% active; bead flow cytometry, Alexa488-MEK5 binding to MEKK2 mutant; in the data active = percent response above about 24%, passing the limit was not always enough
MEKK2 WT-MEK5: raises or lowers MEK5 binding to wildtype human MEKK2 PB1 domain | Q9Y2U5 | bead flow cytometry, Alexa488-MEK5 binding to MEKK2 WT; actives lie on both sides | binding response (% of control), % at 10 µM | 290,000 tested, 1.1% active | AID 1531; in the data active = binding response below about 67% or above about 130%
MEKK3 PB1 HTS: modulators (inhibitors or enhancers) of MEK5 binding to human MEKK3 PB1 domain; AID 1529; 290,000 tested, 1.4% active; bead-based flow cytometry, Alexa488-MEK5 binding to MEKK3; actives lie on both sides; 0 = blocked by unlabeled MEK5, 100 = vehicle; Q99759; binding response (% of control), % at 10 µM;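 active = binding response more than 3 SD above or below the average of its plate-row segment, actives on both sides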;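 note: Alexa488 bead fluorescence after subtracting the streptavidin-only scavenger bead signal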
Target sequence (Q99759 whole entry, looked up, the tested form may be a part): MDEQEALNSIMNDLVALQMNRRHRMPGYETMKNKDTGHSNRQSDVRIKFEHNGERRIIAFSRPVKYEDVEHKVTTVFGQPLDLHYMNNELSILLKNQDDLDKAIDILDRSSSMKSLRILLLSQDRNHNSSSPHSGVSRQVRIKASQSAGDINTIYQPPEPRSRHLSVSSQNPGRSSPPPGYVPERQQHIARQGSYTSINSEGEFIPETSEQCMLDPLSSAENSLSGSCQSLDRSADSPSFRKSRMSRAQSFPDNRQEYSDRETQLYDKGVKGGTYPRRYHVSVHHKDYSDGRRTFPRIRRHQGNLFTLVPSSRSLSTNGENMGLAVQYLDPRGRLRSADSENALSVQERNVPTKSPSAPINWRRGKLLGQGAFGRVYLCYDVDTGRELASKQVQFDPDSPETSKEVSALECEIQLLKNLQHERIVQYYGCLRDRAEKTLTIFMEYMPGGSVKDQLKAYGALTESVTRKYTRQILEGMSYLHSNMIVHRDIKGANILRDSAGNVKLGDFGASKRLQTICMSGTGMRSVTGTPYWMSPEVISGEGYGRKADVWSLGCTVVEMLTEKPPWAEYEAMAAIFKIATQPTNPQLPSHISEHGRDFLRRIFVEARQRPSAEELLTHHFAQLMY
NRP1-CendR mod: NRP-1/CendR interaction modulation; FAM-RPARPAR peptide binding to NRP-1, fluorescence polarization; inhibition, % at 25 µM; 360,000 tested, 0.85% active; AID 602438;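 active = inhibition or corrected inhibition above about 18%, plus a signal ratio from 0.5 to 1.5, limit read from the data, passing the limit was not always enough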
SKN-1 inh: C. elegans SKN-1 inhibition; 360,000 tested, 0.49% active; C. elegans VP596 Pgst-4::GFP/RFP ratio, acrylamide-induced, 24 h; inhibition, % at 21.8 µM;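 active = interference check ratio from 0.5 to 1.5 plus GFP to RFP signal ratio inhibition reaching or exceeding a fixed threshold, cut at about 30% in these data, passing the limit was not always enough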
MEKK2wt confirm: raises or lowers MEK5 binding to wildtype human MEKK2, retest; binding response (% of control), % at 10 µM; bead flow cytometry, Alexa488-MEK5 binding to MEKK2 WT; actives lie on both sides; AID 1892; 5,900 tested, 2.4% active; shares compounds with MEKK3 PB1 HTS; in the data active = binding response below about 16% or above about 210%; inactive = in between
MEKK2mut-MEK5: signal of MEK5 binding to mutant human MEKK2, retest; shares compounds with MEKK3 PB1 HTS; bead flow cytometry, Alexa488-MEK5 binding to MEKK2 mutant; percent response, % at 10 µM; 5,900 tested, 2% active; AID 1893; in the data active = percent response mostly above about 71%, no sharp cut-off; inactive = mostly below about 38%;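 note: higher means compound restores mutant binding toward wildtype level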
MEKK3-MEK5 inh: confirmation of inhibitors of MEK5 binding to human MEKK3. shares compounds with MEKK3 PB1 HTS. bead flow cytometry, Alexa488-MEK5 binding to MEKK3; stronger effect = lower value. binding response (% of control), % at 10 µM. 5,900 tested, 1.8% active;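 active = binding response below 72% of control, or above a set upper limit, though filed actives all read lower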
Large screens that a line does not name were inactive (follow-up assays come after a bar, where shown); ! = not active in a repeat; [ ] = another dose, or the depositor's remark. A selection: hits, their analogues and other compounds. The true share with any hit is near 3.2%.

O=C(Nc1ccc2c3c(cccc13)CC2)c1ccccc1	none (no result: MEKK2 mut-MEK5, MEKK2 WT-MEK5, MEKK3 PB1 HTS)
CCC(c1nnnn1Cc1ccc2c(c1)OCO2)N1CCN(CC)CC1 (stereo not drawn)	MEKK3 PB1 HTS 131 | MEKK2wt confirm inactive | MEKK2mut-MEK5 inactive | MEKK3-MEK5 inh inactive
COCC(C)n1c(C)cc(C(=O)COC(=O)CNC(=O)c2ccccc2)c1C (stereo not drawn)	MEKK3 PB1 HTS 131 | MEKK2wt confirm inactive | MEKK2mut-MEK5 inactive | MEKK3-MEK5 inh inactive
CCCCC(=O)N(c1ccc(C)c(C)c1)C1C=CS(=O)(=O)C1 (stereo not drawn)	MEKK2 WT-MEK5 -7.0[inhibitor], MEKK3 PB1 HTS 1.0[inhibitor] | MEKK2wt confirm inactive | MEKK2mut-MEK5 inactive | MEKK3-MEK5 inh inactive
CCN(CC)c1nc2ccccc2n2cnnc12	none
Cc1[nH]nc2c1C(Cc1ccccc1)C(C#N)=C(N)O2 (stereo not drawn)	MEKK2 WT-MEK5 3.0[inhibitor], MEKK3 PB1 HTS 2.0[inhibitor] | MEKK2wt confirm inactive | MEKK2mut-MEK5 inactive | MEKK3-MEK5 inh inactive
CC(C)OC(=O)C(C)Oc1ccc(C(=O)NCCc2ccccc2)cc1 (stereo not drawn)	MEKK3 PB1 HTS 123 | MEKK2wt confirm inactive | MEKK2mut-MEK5 inactive | MEKK3-MEK5 inh inactive
CC(=O)NCCNc1nc(NCc2cccs2)nc2ccsc12	none (no result: MEKK2 mut-MEK5, MEKK2 WT-MEK5, MEKK3 PB1 HTS)
CCN(CC)C(=O)c1[nH]cnc1C(=O)Nc1ccccc1F	none (no result: MEKK2 mut-MEK5, MEKK2 WT-MEK5, MEKK3 PB1 HTS)
CCCn1c(=O)c2ccccc2n2c(SCc3nc4ccccc4s3)nnc12	MEKK2 WT-MEK5 -2.0[inhibitor], MEKK3 PB1 HTS 1.0[inhibitor] | MEKK2wt confirm inactive | MEKK2mut-MEK5 inactive | MEKK3-MEK5 inh inactive
Cc1ccc(O)c(N=Cc2cc(Cc3ccccc3)cc([N+](=O)[O-])c2O)c1	none
OC(c1ccc(CN2CCCCC2)cc1)c1ncc(-c2ccccc2F)[nH]1 (stereo not drawn)	none (no result: MEKK2 mut-MEK5, MEKK2 WT-MEK5, MEKK3 PB1 HTS)
O=C(COC(=O)Cc1c(F)cccc1Cl)NCc1ccc2c(c1)OCO2	none (no result: MEKK2 mut-MEK5, MEKK2 WT-MEK5, MEKK3 PB1 HTS)
Cc1c(Cl)ccc2c(C(=O)NCCN3CCCCC3)cc(-c3ccccn3)nc12	MEKK2 WT-MEK5 166 | MEKK2wt confirm inactive | MEKK2mut-MEK5 inactive | MEKK3-MEK5 inh inactive
CCOc1cc(S(=O)(=O)n2cnc(C)c2)ccc1Cl	MEKK3 PB1 HTS 148 | MEKK2wt confirm inactive | MEKK2mut-MEK5 inactive | MEKK3-MEK5 inh inactive
COC(=O)N1CCCCC1c1cc(C(=O)Nc2cccc3c2CCCC3)no1 (stereo not drawn)	none (no result: MEKK2 mut-MEK5, MEKK2 WT-MEK5, MEKK3 PB1 HTS)
O=C(CCCN1C(=O)c2ccccc2C1=O)NCc1ccc(F)cc1	MEKK2 mut-MEK5 33 | MEKK2wt confirm inactive | MEKK2mut-MEK5 inactive | MEKK3-MEK5 inh inactive
O=C1/C(=C/c2cccnc2)SC(=S)N1N1CCOCC1	none
COc1ccccc1NS(=O)(=O)c1cc(NC(=O)c2cc3ccccc3oc2=O)ccc1C	MEKK3 PB1 HTS 157 | MEKK2wt confirm inactive | MEKK2mut-MEK5 inactive | MEKK3-MEK5 inh inactive
Cc1ccnc(N=O)c1	none (no result: MEKK2 mut-MEK5, MEKK2 WT-MEK5, MEKK3 PB1 HTS)
O=C(CCCn1c(=O)[nH]c2ccsc2c1=O)Nc1ccc(F)cc1	MEKK3 PB1 HTS 54[inhibitor] | MEKK2wt confirm inactive | MEKK2mut-MEK5 inactive | MEKK3-MEK5 inh inactive
CCCCn1c(N)c(N(CCOC)C(=O)CSc2nnc(-c3ccco3)n2CC)c(=O)[nH]c1=O	none (no result: MEKK2 mut-MEK5, MEKK2 WT-MEK5, MEKK3 PB1 HTS)
CCOC(=O)/C=C1\SC(C)C(=O)N1CC(=O)N(CCC#N)c1ccccc1 (stereo not drawn)	none (no result: MEKK2 mut-MEK5, MEKK2 WT-MEK5, MEKK3 PB1 HTS)
COc1ccccc1C(=O)NCC(=O)Nc1cccnc1	none
Cn1nc(-c2ccc(Cl)cc2)c2cc(C(=O)NCC3CCCO3)sc21 (stereo not drawn)	none
CNCC[C@H](Oc1cccc2ccccc12)c1cccs1	MEKK2 WT-MEK5 157.0! | MEKK2wt confirm inactive | MEKK2mut-MEK5 inactive | MEKK3-MEK5 inh inactive
Cc1ccc(/C=C/C(=O)NCCCn2ccnc2)cc1	MEKK2 WT-MEK5 5.0[inhibitor], MEKK3 PB1 HTS 3.0[inhibitor] | MEKK2wt confirm inactive | MEKK2mut-MEK5 inactive | MEKK3-MEK5 inh inactive
CN1CCc2c(sc3c2c(=O)n(-c2ccc(Cl)cc2)c2nncn32)C1	MEKK3 PB1 HTS 122 | MEKK2wt confirm inactive | MEKK2mut-MEK5 inactive | MEKK3-MEK5 inh inactive
COC(=O)CC1C(=O)NCCN1C(=O)CSc1nnc(Nc2ccc(OC)cc2)s1 (stereo not drawn)	MEKK3 PB1 HTS 122 | MEKK2wt confirm inactive | MEKK2mut-MEK5 inactive | MEKK3-MEK5 inh inactive
COc1cc(CCC(=O)Nc2ccc(Br)c(C(F)(F)F)c2)cc(OC)c1OC	MEKK3 PB1 HTS 151 | MEKK2wt confirm inactive | MEKK2mut-MEK5 inactive | MEKK3-MEK5 inh inactive
Cc1cccc(C)c1OCc1cc(C(=O)NCC2CC2)no1	none
CC1=C(C(=O)N(C(C)C)C(C)C)CC(CC(=O)NC(c2ccccc2)c2ccccc2)C(=O)N1CCCN1CCCC1=O (stereo not drawn)	none (no result: MEKK2 mut-MEK5, MEKK2 WT-MEK5, MEKK3 PB1 HTS)
C=CCN(C#N)c1nc(OC)nc(N2CCCC2)n1	MEKK3 PB1 HTS 130 | MEKK2wt confirm inactive | MEKK2mut-MEK5 inactive | MEKK3-MEK5 inh inactive
CN(Cc1ccc(F)cc1)C(=O)c1cccc(OCc2ccccc2)c1	none
CC(=O)Nc1nc(C)c(C(C)=O)s1	MEKK2 WT-MEK5 3.0[inhibitor], MEKK3 PB1 HTS 2.0[inhibitor] | MEKK2wt confirm inactive | MEKK2mut-MEK5 inactive | MEKK3-MEK5 inh inactive
O=c1ccn([C@@H]2O[C@H](CNCc3ccccc3OCc3ccc(Cl)cc3Cl)[C@@H](O)[C@H]2O)c(=O)[nH]1	none (no result: MEKK2 mut-MEK5, MEKK2 WT-MEK5, MEKK3 PB1 HTS)
C[C@@H](CN1C2=NC[C@H](Cc3ccc(O)cc3)N2C[C@H]1Cc1ccc(O)cc1)NC(=O)CCC1CCCCC1	MEKK2 WT-MEK5 141 | MEKK2wt confirm inactive | MEKK2mut-MEK5 inactive | MEKK3-MEK5 inh inactive
COc1ccc(-c2cc(-c3ccc(F)cc3)nc(N3CCN(C)CC3)n2)cc1	MEKK2 WT-MEK5 201 | MEKK2wt confirm inactive | MEKK2mut-MEK5 78 | MEKK3-MEK5 inh inactive
N=c1n(CC(=O)c2ccc([N+](=O)[O-])cc2)c2ccccc2n1Cc1ccc(Cl)cc1	MEKK2 WT-MEK5 138 | MEKK2wt confirm inactive | MEKK2mut-MEK5 inactive | MEKK3-MEK5 inh inactive
COc1cc(/C=N/N2CCN(C3c4ccccc4-c4ccccc43)CC2)cc(OC)c1OC	MEKK3 PB1 HTS 130 | MEKK2wt confirm inactive | MEKK2mut-MEK5 inactive | MEKK3-MEK5 inh inactive
CN1CCN(S(=O)(=O)c2ccc(NC(=O)c3ccc(Br)s3)cc2)CC1	MEKK2 WT-MEK5 138 | MEKK2wt confirm inactive | MEKK2mut-MEK5 inactive | MEKK3-MEK5 inh inactive
Oc1ccccc1CNc1cnc2ccccc2c1	MEKK2 WT-MEK5 -5.0[inhibitor] | MEKK2wt confirm inactive | MEKK2mut-MEK5 inactive | MEKK3-MEK5 inh inactive
